Screens deposited in PubChem BioAssay by National Center for Advancing Translational Sciences (NCATS).
JMJD2A Tudor: inhibitors of human JMJD2A Tudor domain; AlphaScreen JMJD2A-Tudor / H3K4me3 peptide binding; AID 504339; 390,000 tested, 4.4% active; O75164; Potency, µM (highest dose often 114 µM), actives largely listed as inhibitors; also: nearly all actives have a fitted effect of over 50% in size
L3MBTL1 block: blocks human L3MBTL1; Potency, µM (doses to about 57.1 µM), usual class: inhibitors; 230,000 tested, 0.66% active; AlphaScreen L3MBTL1–H3K9me1 peptide binding; Q9Y468; also: nearly all actives have a fitted effect of over 60% in size
Target sequence (Q9Y468 whole entry, looked up): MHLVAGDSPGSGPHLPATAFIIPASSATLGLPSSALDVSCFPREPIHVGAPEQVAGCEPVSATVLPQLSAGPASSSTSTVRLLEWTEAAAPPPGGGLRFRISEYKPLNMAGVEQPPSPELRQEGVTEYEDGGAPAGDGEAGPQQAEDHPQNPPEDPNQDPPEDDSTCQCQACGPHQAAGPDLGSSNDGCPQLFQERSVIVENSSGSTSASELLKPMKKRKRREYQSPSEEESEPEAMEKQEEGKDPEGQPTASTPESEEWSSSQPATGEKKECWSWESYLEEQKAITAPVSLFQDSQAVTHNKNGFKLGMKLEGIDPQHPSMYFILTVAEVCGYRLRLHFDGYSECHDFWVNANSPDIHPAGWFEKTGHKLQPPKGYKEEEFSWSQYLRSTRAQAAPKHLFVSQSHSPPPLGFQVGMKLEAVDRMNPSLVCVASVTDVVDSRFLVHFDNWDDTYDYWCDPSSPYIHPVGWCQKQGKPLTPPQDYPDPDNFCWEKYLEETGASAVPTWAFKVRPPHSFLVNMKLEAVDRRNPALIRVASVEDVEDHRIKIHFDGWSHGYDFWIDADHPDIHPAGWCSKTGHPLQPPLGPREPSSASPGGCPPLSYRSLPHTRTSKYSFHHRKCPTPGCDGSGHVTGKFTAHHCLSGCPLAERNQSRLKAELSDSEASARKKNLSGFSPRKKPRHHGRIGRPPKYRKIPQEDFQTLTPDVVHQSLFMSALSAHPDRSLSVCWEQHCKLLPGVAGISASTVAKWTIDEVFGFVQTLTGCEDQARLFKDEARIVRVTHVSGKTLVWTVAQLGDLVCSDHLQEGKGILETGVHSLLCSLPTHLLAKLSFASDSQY
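AlphaScreen assay: L3MBTL1 (50 nM final) was preincubated 30 min at room temperature with biotinylated H3(1-15)K9me1 peptide (75 nM final), then 30 min with library compounds; streptavidin donor and nickel chelate acceptor beads (10 ug/mL final) added, 30 min dark.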
G9a block: inhibitors of human histone lysine methyltransferase G9a | AID 504332 | Q96KQ7 | Potency, µM (top dose mostly 102 µM), most hits filed as inhibitors | 350,000 tested, 8.8% active | G9a H3K9 monomethylation, AlphaScreen, 2 h; also: nearly all actives have a fitted effect of over 75% in size
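Compounds were preincubated with 20 nM G9a for 15 min, after which biotinylated H3K9 peptide (500 nM) and SAM (20 uM) started a 2 h room-temperature reaction. Monomethylated product was quantified by antibody-based AlphaScreen chemiluminescence.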
Sfp inh: blocks B. subtilis Sfp PPTase activity | Biochemical Sfp PPTase activity, qHTS | 310,000 tested, 3.5% active | AID 1490 | Potency, µM, usual class: inhibitors;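 also: the enzyme is Sfp with the accession as filed and its product quenches rhodamine fluorescence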
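After 15 min at room temperature with compound, 15 nM Sfp received 5 uM rhodamine-CoA plus 12.5 uM BHQ-2-ybbR (50 mM Hepes pH 7.6, 10 mM MgCl2). Rate came from the fluorescence difference over 30 min, ex 525/em 598 nm.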
BAZ2B inh: blocks human BAZ2B; 360,000 tested, 4.4% active; Q9UIF8; AlphaScreen BAZ2B-H3K14Ac peptide displacement; Potency, µM (highest dose often 114 µM), most hits filed as inhibitors; also: nearly all actives have a fitted effect of over 60% in size
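Protein-peptide AlphaScreen: BAZ2B 50 nM, b-H3K14Ac 50 nM, 1x PBS pH 7.4 + 0.01% Tween-20. Preincubation 30 min RT; cpd 30 min RT (top 110 uM); beads 20 min RT, light-protected.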
HP1b binding inh: inhibitors of HP1-beta chromodomain binding to methylated histone tails | Potency, µM (doses to about 114 µM), most hits filed as inhibitors | 390,000 tested, 0.56% active | AlphaScreen HP1-beta / biotin-H3K9me3 peptide binding | P83916 | AID 540317; also: nearly all actives have a fitted effect of over 70% in size
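Compound inhibition of the preformed complex between 50 nM HP1-beta and 50 nM biotinylated H3K9me3 peptide was read by AlphaScreen. Buffer was PBS pH 7.4 with 0.01% Tween-20. Incubations ran 30 min at room temperature, with 10 ug/mL donor/acceptor beads.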
Large screens that a line does not name were inactive; ! = not active in a repeat. Compounds with a hit are over-represented: about 12% of the library has one in this group of screens. Calls follow the shape of the dose curve; as a rule, active = well fitted curve in the direction sought with a large enough effect; inconclusive = small, poorly fitted or top-dose-only effect, or another doubt; inactive = no such curve, though single readings can be large; an effect the other way counts as inactive or inconclusive.

Cc1ccc(CN(C(=O)c2ccco2)C(C(=O)NC2CCCC2)c2cccnc2)cc1 (centres undefined)	none
O=C(OCC#CCSc1nnc(-c2cccs2)o1)c1ccc(F)cc1	none (no result: L3MBTL1 block, G9a block, Sfp inh, BAZ2B inh, HP1b binding inh)
COC(=O)CN1C(=S)N(c2ccc(Cl)cc2)C(=O)C1CC(=O)Nc1ccc(F)cc1 (centres undefined)	G9a block 50.1µM
Cc1ccc(S(=O)(=O)c2nc(-c3ccccc3)oc2N2CCCCCC2)cc1	G9a block inconclusive, HP1b binding inh inconclusive (no result: L3MBTL1 block, Sfp inh)
COc1c2c(cc3c1C(CC(=O)c1c(O)c(OC)c4occc4c1OC)[N+](C)(C)CC3)OCO2 (centres undefined)	none (no result: JMJD2A Tudor, L3MBTL1 block, G9a block, BAZ2B inh, HP1b binding inh)
O=C(Nc1cc2c3c(c1)CC(=O)N3CCC2)c1ccco1	G9a block 35.5µM (no result: Sfp inh)
C/C=C\C(=O)Nc1cccc(C2=NOC3(C2)C[C@@H](C(N)=O)N(C(=O)c2ccccc2)C3)c1 (some centres undefined)	none (no result: L3MBTL1 block)
O=C1c2ccccc2C(=O)N1c1cccc2ccncc12	none (no result: L3MBTL1 block, G9a block, Sfp inh, BAZ2B inh, HP1b binding inh)
CCOC(=O)c1cc(-c2ccccc2)n(-c2cccc(C(=O)NC(C)(C)C)c2)c1C	G9a block inconclusive (no result: L3MBTL1 block, Sfp inh)
Cc1nc(N)sc1-c1csc(Nc2cccc(O)c2)n1	JMJD2A Tudor inconclusive, G9a block 45µM, BAZ2B inh 56µM, HP1b binding inh inconclusive
Cc1cc(O)c(C=Nc2cccc(Cl)c2)c(=O)o1	L3MBTL1 block inconclusive, G9a block inconclusive
COc1ccc(CCCc2n[nH]c(=S)n2C)cc1C	JMJD2A Tudor 5.6µM, G9a block 11µM, HP1b binding inh inconclusive (no result: L3MBTL1 block)
CC(c1ccc(O)cc1)(c1ccc(O)cc1)c1ccc(CCBr)cc1	G9a block 79.4µM, BAZ2B inh inconclusive (no result: L3MBTL1 block)
Cc1ccc2[nH]c(-c3cccc(F)c3)cc(=O)c2c1	G9a block 0.28µM!
Cn1c(=O)c2c(SCC(=O)NCC3CCCO3)nc(-c3cccs3)nc2n(C)c1=O (centres undefined)	G9a block 50µM (no result: JMJD2A Tudor, HP1b binding inh)
Cc1cccc(C)c1Nc1oc(-c2ccccc2)nc1-c1cccc2ccccc12	none (no result: JMJD2A Tudor, L3MBTL1 block, G9a block, BAZ2B inh, HP1b binding inh)
COc1ccc(C)cc1NC1(c2ccccc2)C(=O)c2ccccc2C1=O	JMJD2A Tudor 28.2µM, G9a block 12.6µM, BAZ2B inh inconclusive, HP1b binding inh inconclusive (no result: L3MBTL1 block, Sfp inh)
COc1ccc(C2N(c3ccc(C)cc3)CCN2c2ccc(C)cc2)cc1O	JMJD2A Tudor 28.2µM, G9a block 17.8µM, BAZ2B inh 31.6µM (no result: L3MBTL1 block)
CCOc1ccc(-n2c(-c3ccccc3)c(C)n3c4c(=O)n(C)c(=O)n(C)c4nc23)cc1	none (no result: L3MBTL1 block, Sfp inh)
COc1ccc(S(=O)(=O)N2CCN(CC(=O)Nc3c(C)n[nH]c3C)CC2)cc1OC	JMJD2A Tudor 0.89µM, HP1b binding inh inconclusive (no result: G9a block, Sfp inh, BAZ2B inh)
COc1ccc2c(CNCCc3ccc(SC)cc3)c(C(=O)O)n(Cc3ccc(F)cc3)c2c1	JMJD2A Tudor inconclusive, BAZ2B inh inconclusive (no result: L3MBTL1 block, Sfp inh)
CC(=O)c1ccc(OCC(=O)NCC2(N3CCCCC3)CCCCC2)cc1	none
CSc1nnc(-c2cc(-c3ccc(C)cc3)nc3ccccc23)o1	G9a block 7.94µM
c1ccc(-c2cnc(C3CCCCC3)o2)cc1	none (no result: L3MBTL1 block, G9a block, Sfp inh, BAZ2B inh)
Cc1onc(-c2ccccc2Cl)c1C(=O)Nc1ccc(-n2nncc2-c2ccco2)cc1	JMJD2A Tudor inconclusive, G9a block 40µM, BAZ2B inh inconclusive
CC(NC(=O)CSc1n[nH]c(-c2ccccc2Cl)n1)c1nc2ccccc2n1C (centres undefined)	none (no result: L3MBTL1 block, Sfp inh)
